Measured values taken from article PMC5540273 (PLoS ONE, 2017).

Key:
Settings in all cases: concentration: 1 μM,replicates: in singlicate; n = 1
[1] = test system: T1, ERK1
T1 construct: gene MAPK3

[2] = test system: T2, ERK2
T2 construct: gene MAPK1

[3] = test system: T3, ERK3
T3 construct: gene MAPK6

[4] = test system: T4, ERK4
T4 construct: gene MAPK4

[5] = test system: T5, ERK5
T5 construct: gene MAPK7

[6] = test system: T6, ERK8
T6 construct: gene MAPK15

[7] = test system: ERN1
[8] = test system: T7, FAK
T7 construct: gene PTK2

[9] = test system: FER
[10] = test system: FES
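Note: KINOMEscan kinase panel screen.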

| Compound | %Inh [1] [%] | %Inh [2] [%] | %Inh [3] [%] | %Inh [4] [%] | %Inh [5] [%] | %Inh [6] [%] | %Inh [7] [%] | %Inh [8] [%] | %Inh [9] [%] | %Inh [10] [%] |
| --- | --- | --- | --- | --- | --- | --- | --- | --- | --- | --- |
| COc1cccc(C2=C(Nc3cccc(Cl)c3)C(=O)NC2=O)c1 [SB-341556] | 3 | 0 | 0 | 17 | 0 | 71 | 10 | 0 | 0 | 0 |
| COc1cc2ncn(-c3cc(OCC4CCCCC4)c(C(N)=O)s3)c2cc1OC [GSK204559] | 6 | 2 | 18 | 4 | 0 | 2 | 8 | 0 | 23 | 8 |
| Cn1ccc2ncnc(Oc3ccc(NC(=O)Nc4cncc(C(F)(F)F)c4)c(Cl)c3)c21 | 0 | 0 | 0 | 0 | 0 | 0 | 0 | 0 | 0 | 0 |
| CCCC(=O)Nc1n[nH]c2ncccc12 [SB-601436] | 0 | 0 | 0 | 0 | 0 | 0 | 0 | 0 | 0 | 12 |
| COc1cc(Nc2nccc(N3CCC(NC(=O)c4cccc(C#N)c4)C3)n2)cc(OC)c1OC (stereo not drawn) [GSK1379751] | 0 | 0 | 3 | 0 | 0 | 0 | 0 | 0 | 0 | 0 |
| CC(=O)Nc1nc2cnc(Nc3cc(NC(=O)c4cccc(CC(C)(C)C#N)c4)ccc3C)nc2s1 | 1 | 15 | 0 | 4 | 9 | 53 | 0 | 8 | 0 | 0 |
| CNC(=O)c1ccccc1Nc1nc(Nc2cccc(CS(C)(=O)=O)c2)ncc1C.O=CO [GSK1520489] | 46 | 60 | 35 | 35 | 0 | 80 | 58 | 99.9 | 96 | 38 |
| c1ccc(Oc2ccc(Nc3ccnc4ccc(-c5ccccn5)cc34)cc2)cc1 [GW407034] | 0 | 83 | 4 | 0 | 0 | 31 | 0 | 0 | 18 | 0 |
| COC(=O)c1cccc(NC(=O)NC2CCN(c3ccnc(NCc4ccc(F)cc4)n3)CC2)c1 [GSK1379860] | 0 | 14 | 14 | 0 | 22 | 35 | 0 | 0 | 10 | 1 |
| OCCn1cc(-c2cnc3nnn(Cc4ccc5ncccc5c4)c3n2)cn1 | 0 | 0 | 0 | 18 | 3 | 9 | 0 | 0 | 0 | 0 |
| CCn1c(-c2nonc2N)nc2cncc(Br)c21 [SB-738004] | 0 | 6 | 0 | 19 | 6 | 0 | 19 | 9 | 10 | 8 |
| CC(C)S(=O)(=O)N1CCN(Cc2ccc3c(c2)nc(NC(=O)c2ccsc2)n3C[C@H](O)c2ccccc2)CC1 [GW635815] | 0 | 0 | 1 | 0 | 0 | 0 | 4 | 29 | 39 | 15 |
| COc1cc2nccc(Nc3ccc(Oc4ccccc4)cc3)c2cc1OC.Cl [GI261656] | 0 | 0 | 17 | 0 | 0 | 0 | 29 | 0 | 33 | 0 |
| CCOC(=O)N1CCC(n2cnc(-c3ccc(F)cc3)c2-c2ccnc(N)n2)CC1 [SB-219952] | 0 | 0 | 0 | 8 | 0 | 0 | 19 | 0 | 20 | 0 |
| Cc1n[nH]c2cc(Nc3ccnc(Nc4cccc(CN5CCOCC5)c4)n3)ccc12 [GW682569] | 0 | 0 | 0 | 22 | 7 | 0 | 24 | 0 | 8 | 0 |
| CS(=O)(=O)c1cccc(CNc2nc(Nc3ccc4c(c3)[C@@H]3C[C@@H]4CNC3=O)ncc2C(F)(F)F)c1 | 24 | 44 | 0 | 0 | 7 | 99.6 | 17 | 100 | 93.4 | 85 |
| O=C(Nc1n[nH]c2cc(-c3ccco3)ccc12)C1CC1 [SB-737447] | 0 | 0 | 0 | 3 | 0 | 72 | 9 | 3 | 0 | 1 |

| Compound | %Inh [1] [%] | %Inh [2] [%] | %Inh [3] [%] | %Inh [4] [%] | %Inh [5] [%] | %Inh [6] [%] | %Inh [7] [%] | %Inh [8] [%] | %Inh [9] [%] | %Inh [10] [%] |
| --- | --- | --- | --- | --- | --- | --- | --- | --- | --- | --- |
| COc1cccc(OC)c1C(=O)Nc1cccc(-c2nn3ccccc3c2-c2ccnc(Nc3cccc(F)c3)n2)c1 [GSK361065] | 1 | 6 | 1 | 9 | 2 | 3 | 10 | 1 | 24 | 20 |
| CN1CCN(CCCNc2nccc(-c3c(-c4ccc(F)cc4)nn4cc(C(N)=O)ccc34)n2)CC1 [GW622475] | 0 | 2 | 5 | 36 | 0 | 0 | 35 | 0 | 26 | 0 |
| COC(=O)c1cccc(NC(=O)NC2CCN(c3ccnc(Nc4cc(OC)c(OC)c(OC)c4)n3)C2)c1 (stereo not drawn) [GSK1379767] | 0 | 0 | 19 | 0 | 0 | 0 | 4 | 0 | 17 | 15 |
| N#Cc1cccc(C(=O)NC2CCN(c3ccnc(Nc4ccc(F)cc4)n3)C2)c1 (stereo not drawn) [GSK1379708] | 0 | 10 | 9 | 0 | 0 | 0 | 0 | 0 | 30 | 2 |
| O=C(NCC1CC1)c1ccc(-c2cc(C(=O)NC3CC3)ccc2F)cc1 [GW810445] | 0 | 0 | 0 | 0 | 1 | 0 | 0 | 3 | 0 | 0 |
| Cn1ccc2ncnc(Oc3ccc(NC(=O)Nc4ccnc(C(F)(F)F)c4)c(Cl)c3)c21 | 0 | 0 | 0 | 0 | 0 | 0 | 11 | 0 | 0 | 10 |
| Cl.Nc1n[nH]c2cc(-c3ccccn3)ccc12 [GSK2189892] | 0 | 0 | 0 | 31 | 0 | 0 | 0 | 0 | 13 | 0 |
| Cc1ccc(Nc2ccnc(Nc3ccc4c(c3)CS(=O)(=O)C4)n2)cc1O.Cl [GW579362] | 0 | 0 | 51 | 48 | 0 | 18 | 42 | 65 | 52 | 2 |
| O=C(Nc1ccc(Oc2ccc3nc(NC(=O)C4CC4)cn3n2)c(F)c1)c1cccn(-c2ccccc2)c1=O | 0 | 10 | 0 | 5 | 21 | 9 | 0 | 13 | 37 | 13 |
| C[C@@H]1CNc2c(sc3ccc4nc(-c5ccc(O)cc5)ccc4c23)C(=O)N1 | 0 | 16 | 0 | 13 | 8 | 3 | 10 | 6 | 0 | 4 |
| COc1ccc(Nc2nccc(N3CCC(NC(=O)c4cccc(C#N)c4)C3)n2)cc1 (stereo not drawn) [GSK1379730] | 1 | 26 | 0 | 0 | 0 | 30 | 0 | 0 | 27 | 0 |
| Cc1nnc(-c2ccc3occ(-c4ccc(S(C)=O)cc4)c3n2)o1 (stereo not drawn) | 0 | 19 | 0 | 0 | 0 | 0 | 0 | 0 | 0 | 15 |
| COc1cc2c(Nc3ccc(NC(=O)c4ccccc4)cc3)ncnc2cc1OCCCN1CCOCC1 [GSK301329] | 4 | 3 | 0 | 0 | 0 | 0 | 46 | 0 | 4 | 0 |
| Cc1cccc(-c2nc(Nc3ccncc3)c3sccc3n2)n1 [GW869641] | 5 | 18 | 3 | 26 | 0 | 2 | 32 | 2 | 9 | 7 |
| Cc1ccn2nc(-c3ccc(F)cc3)c(-c3ccncc3)c2c1.Cl [GW457859] | 0 | 0 | 1 | 15 | 8 | 0 | 0 | 0 | 2 | 0 |
| Cn1ccc2ncnc(Oc3ccc(NC(=O)Nc4cnn(C(C)(C)C)c4)c(Cl)c3)c21 | 19 | 4 | 0 | 1 | 7 | 25 | 26 | 0 | 0 | 13 |
